Measurements: paper PMC4336329 (PLoS ONE, 2015)
The campaign covered roughly 310,000 compounds. About 2,200 (0.71%) showed an effect of 50% or more. Effects have a minus sign here. The entries come from a sample that favours strong results as a whole.

target: human ether-à-go-go-related gene (hERG) potassium channel (human, UniProt Q12809); test: primary screen, population patch clamp on CHO cells stably expressing hERG; higher = less effect of the substance
Sequence (Q12809 whole entry, looked up): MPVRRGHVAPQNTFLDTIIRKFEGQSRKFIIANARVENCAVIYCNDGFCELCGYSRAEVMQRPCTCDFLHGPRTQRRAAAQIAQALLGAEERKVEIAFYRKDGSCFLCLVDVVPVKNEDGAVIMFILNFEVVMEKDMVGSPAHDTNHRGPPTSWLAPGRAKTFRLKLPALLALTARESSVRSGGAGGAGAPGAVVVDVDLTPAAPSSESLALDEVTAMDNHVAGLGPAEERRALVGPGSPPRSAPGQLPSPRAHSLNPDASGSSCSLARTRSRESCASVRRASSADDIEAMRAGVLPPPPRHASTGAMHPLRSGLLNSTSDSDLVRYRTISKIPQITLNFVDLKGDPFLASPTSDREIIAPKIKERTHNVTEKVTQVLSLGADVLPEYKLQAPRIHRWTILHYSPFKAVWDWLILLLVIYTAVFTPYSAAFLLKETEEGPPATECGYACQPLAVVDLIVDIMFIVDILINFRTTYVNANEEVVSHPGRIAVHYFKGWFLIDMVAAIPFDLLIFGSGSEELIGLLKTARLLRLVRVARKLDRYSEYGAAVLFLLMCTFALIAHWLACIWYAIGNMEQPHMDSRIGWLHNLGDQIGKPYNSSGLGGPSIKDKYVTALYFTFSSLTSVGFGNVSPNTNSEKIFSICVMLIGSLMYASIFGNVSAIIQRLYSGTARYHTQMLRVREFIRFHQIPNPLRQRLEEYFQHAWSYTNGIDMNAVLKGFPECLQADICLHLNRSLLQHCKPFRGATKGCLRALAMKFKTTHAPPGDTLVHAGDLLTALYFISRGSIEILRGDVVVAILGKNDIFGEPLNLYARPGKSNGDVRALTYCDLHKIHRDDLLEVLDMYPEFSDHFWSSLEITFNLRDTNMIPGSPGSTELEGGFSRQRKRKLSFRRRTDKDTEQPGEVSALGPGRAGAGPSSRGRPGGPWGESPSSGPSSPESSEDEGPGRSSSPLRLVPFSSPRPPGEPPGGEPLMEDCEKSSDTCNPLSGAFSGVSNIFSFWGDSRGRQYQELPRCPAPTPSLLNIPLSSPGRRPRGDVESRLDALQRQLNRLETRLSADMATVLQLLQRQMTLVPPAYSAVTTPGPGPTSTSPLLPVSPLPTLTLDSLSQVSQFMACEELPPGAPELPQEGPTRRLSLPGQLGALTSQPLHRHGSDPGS

| Structure (SMILES) | hERG current change (%, negative = inhibition) at 1uM [%] |
| --- | --- |
| CCOC(=O)Nc1c(C(=O)OC)[nH]c2cc(OC)ccc12 | -3.1 |
| Cc1ccc2nc(N3CCN(C(=O)c4ccc(F)cc4)CC3)c(C#N)cc2c1 | -56.8 |
| O=C(CN(Cc1ccccc1)S(=O)(=O)c1ccc(F)cc1)NCc1cccnc1 | -31.9 |
| O=C(NC1CCCCCC1)c1cc2c(=O)n3ccccc3nc2s1 | 8.59 |
| Cc1ccccc1CN1CCC(n2nccc2NC(=O)CCCc2ccccc2)CC1 | 7.05 |
| N=c1c(S(=O)(=O)c2ccc(Cl)cc2)cc2c(=O)n3ccccc3nc2n1Cc1cccnc1 | 7.26 |
| CCOCCCNC(=S)Nc1ccc2nc(N3CCCC3)cc(C)c2c1 | -74.8 |
| Cc1cccn2c(=O)c3cc(C(=O)NC4CCCCC4)c(=N)n(Cc4ccccc4)c3nc12 | -40.2 |
| CCCN1CCN(CCCNC(=O)C2CCN(c3nnc(-n4c(C)ccc4C)s3)CC2)CC1 | 13.1 |
| O=Cc1c(NCc2ccccc2)c2ccccc2[nH]c1=O | 12.6 |
| CC(N=C1NS(=O)(=O)c2ccccc21)C(=O)OCC(=O)N(C)C1CCS(=O)(=O)C1 (stereo not drawn) | -1.85 |
| O=C(CCn1c(=O)sc2ccccc21)Nc1ccon1 | 4.85 |
| O=c1[nH]c2ccccc2n1C1CCCCC1 | 7.5 |
| Cc1cccc(NC(=O)Nc2ccc3c(c2)OCO3)n1 | 15.6 |
| COc1ccc([N+](=O)[O-])cc1N(CC(=O)N1CCCC1)S(C)(=O)=O | 10.2 |
| Cc1ccc(-n2cccc2/C=C2/C(=N)N3C(=NC2=O)SN=C3S(C)(=O)=O)cc1Cl | 11.1 |
| O=C(Nc1nc(-c2ccccn2)cs1)c1ccc(F)c(S(=O)(=O)N2CCOCC2)c1 | 5.44 |
| COc1ccc2c(c1)c1c3n2CCN(C)C3=NCC1.Cl | -54.9 |
| Cc1ccc(-n2c(-c3ccccc3)c[n+]3c2CCc2ccccc2-3)c(C)c1.[Br-] | -82.5 |
| Cl.OCCN1CCN(CCOc2ccccc2-c2ccccc2)CC1 | 6.46 |
| CCC(CCC(=O)Nc1ccn(-c2ccccc2)n1)C(=O)O (stereo not drawn) | 7.09 |

| Structure (SMILES) | hERG current change (%, negative = inhibition) at 1uM [%] |
| --- | --- |
| COc1ccc(C(=O)NCCCSC)cc1OC1CCN(C(C)C)CC1 | 13.4 |
| OCCC1CN(Cc2cccn2-c2ncccn2)CCN1Cc1ccccc1 (stereo not drawn) | -33.4 |
| COc1ccccc1C(=O)N/C(=C/c1ccc(Br)cc1)C(=O)NCCCn1ccnc1 | -84.8 |
| CN1CCN(c2ccccc2NC(=O)Cc2ccc(Cl)cc2)CC1 | -59.4 |
| Cc1oc(-c2ccccc2Cl)nc1CN1C(=O)CN=C(c2ccccc2)c2ccccc21 | 9.3 |
| CCN1CCCC(OC(=O)Nc2ccccc2)C1 (stereo not drawn) | 6.59 |
| COc1cc(C(=O)N(C)CC2CCN(CCc3cccc(C(F)(F)F)c3)CC2)ccc1C | -63.8 |
| NC(=O)c1ccccc1NC(=O)c1cc(S(=O)(=O)N2CCCCC2)ccc1N1CCOCC1 | -60.5 |
| COc1ccc2[nH]c3c(NCCN(C(C)C)C(C)C)ncnc3c2c1 | -71.9 |
| Cc1ccc(S(=O)(=O)N(CCC#N)CCN2CCCC2)cc1 | 2.4 |
| O=C(NCc1cc(C(F)(F)F)cc(C(F)(F)F)c1)C1CC(c2ccc(C(F)(F)F)cc2)=NO1 (stereo not drawn) | 18.6 |
| Cc1oc(-c2ccc(Cl)cc2)nc1CN1CCC(C(=O)N2CCc3ccccc3C2)CC1 | -56.7 |
| CCOC(=O)C1CCN(S(=O)(=O)c2ccc3[nH]c(=O)oc3c2)CC1 | 3.58 |
| O=C(N/N=C/c1cc(Br)cs1)c1ccc2c(c1)OCCO2 | 9.48 |
| Cc1ccc(/C=C2/C(=O)NC(=O)N(C)C2=O)cc1 | 7.48 |
| CC(Cc1ccccc1Sc1ccccc1O)N(C)C.Cl (stereo not drawn) | 3.67 |
| COc1ccc(N2CCN(C(=O)c3cccc(NC(=O)c4ccco4)c3)CC2)cc1 | -8.07 |
| CC1(c2nnc(-c3cccc(Cl)c3)o2)CC(c2cccc([N+](=O)[O-])c2)=NO1 (stereo not drawn) | 16.3 |
| Cc1ccc(OCC(O)Cn2c(=N)n(CCN3CCOCC3)c3ccccc32)cc1.Cl (stereo not drawn) | -9.7 |
| CCN(CC(=O)NCc1cccs1)C(=O)c1ccc(-c2ccccc2F)o1 | -7.69 |
| Cc1ccc(OCC(O)CNC2CCCC2)cc1C.Cl (stereo not drawn) | 8.86 |

| Structure (SMILES) | hERG current change (%, negative = inhibition) at 1uM [%] |
| --- | --- |
| CN1CCN(C(=O)c2cnn(-c3ccccc3)c2NC(=O)c2ccccc2)CC1 | 10.4 |
| COc1cc(C(=O)N(CCc2ccccc2)C2=CC3CCC(C2)N3C)cc(OC)c1OC.Cl.O (stereo not drawn) | -13.5 |
| CC(C)(C)c1ccc(OC(=O)c2ccc(-n3cncn3)nc2)cc1 | 10.9 |
| COc1ccc(-c2csc(/C=C/c3ccc4c(c3)OCO4)n2)cc1OC | 2.68 |
| COc1ccc(OC)c(CN2CCC(Cc3ccccc3)CC2)c1.O=C(O)C(=O)O | -61.9 |
| O=C(CSc1nc2ccccc2c(=O)n1CCCN1CCOCC1)N1CCN(c2ccccc2)CC1 | -6.61 |
| CN1CC[C@@]2(C)c3cc(O)ccc3N(C)C2O1 (stereo partly drawn) | 4.17 |
| Cc1ccc(CNC(=O)COc2ccc3c(c2)CCC3)cc1 | -2.48 |
| CCOC(=O)C1CCN(CC(O)COc2ccc(C(C)=O)cc2)CC1.Cl (stereo not drawn) | -30.4 |
| COc1cc(S(=O)(=O)N(Cc2cccnc2)Cc2ccco2)ccc1-n1cnnn1 | -10.7 |
| CCN(CC)S(=O)(=O)c1cccc(C(=O)Nc2ccccc2)c1 | -0.175 |
| CCc1ccccc1N(CC(=O)NC1CCCCC1)C(=O)CCC(=O)Nc1ccccn1 | 12.3 |
| CCCC(C(=O)OCC)P(=O)(c1ccccc1)c1ccccc1 (stereo not drawn) | -0.896 |
| Cc1c(C(=O)N2CCC(N3CCSCC3)CC2)oc2c(F)cccc12 | 2.81 |
| CS(=O)(=O)c1ccc(S(=O)(=O)N2CCC(CO)(CCCc3ccccc3)CC2)cc1 | 4.47 |
| C=CCn1c(C2CC2)n[nH]c1=S | 1.66 |
| Cc1nc2c(ccc3nc(NC(=O)c4ccc5c(c4)OCCO5)sc32)s1 | -86.6 |
| Cn1c(SCC(=O)NCC2CCCO2)ncc(C(=O)Nc2ccc(F)cc2)c1=O (stereo not drawn) | 5.38 |
| Cc1cc(OCC(=O)Nc2ccc3oc(-c4ccncc4)nc3c2)ccc1Cl | 9.6 |
| Cc1ccc(C(=O)N2CCN(c3ccc([N+](=O)[O-])cc3-n3cccc3)CC2)cc1 | -16.4 |
| Cc1ccc(P(=S)(c2ccc(C)o2)N2CCOCC2)o1 | 3.25 |

| Structure (SMILES) | hERG current change (%, negative = inhibition) at 1uM [%] |
| --- | --- |
| O=C(/C=C/c1ccccc1)C1=C(O)C(=O)N(CCO)C1c1ccccc1[N+](=O)[O-] (stereo not drawn) | 11.9 |
| N#Cc1nc(-c2ccc(F)cc2)oc1NCc1cccc2c1OCO2 | 13.6 |
| CN(CCCNC(=O)c1cccn2c(=O)c3ccccc3nc12)Cc1ccccc1 | -75.3 |
| Cc1ccccc1NC(=O)C1CCN(c2cc(-c3ccccc3)nc3ncnn23)CC1 | 5.72 |
| CC(C)N(CC#CC(O)(c1ccccc1)c1ccccc1)C(C)C | -38.1 |
| COc1ccc(NC(=O)CNS(=O)(=O)c2ccc3nc(C)sc3c2)c(OC)c1 | 1.77 |
| CCN(C(=O)c1ccc2c(OC)n(CC)nc2c1)c1ccc(OC)cc1 | 0.888 |
| CCOC(=O)c1cc2c(=O)n3ccccc3nc2n(CCCOC)c1=NC(C)=O | -15.6 |
| CCOC(=O)/C(=C/Nc1ccc(F)c(F)c1)[N+](=O)[O-] | 13 |
| O=C(NCc1ccccc1)C(c1ccco1)N(C(=O)c1csnn1)C1CC1 (stereo not drawn) | 11.6 |
| CC(=O)OCCNc1cc(SC(C)C)c2nonc2c1[N+](=O)[O-] | 3.63 |
| O=C(CCC1CCCCC1)NCCN1C2=NC[C@H](Cc3ccc(O)cc3)N2C[C@H]1Cc1ccc(O)cc1 | 12.5 |
| CC12CCC(=O)N1C(C(=O)Nc1cccc(S(=O)(=O)N3CCCCCC3)c1)CS2 (stereo not drawn) | -29.7 |
| Cc1ccc(NC(=O)/C(=C\c2cccc([N+](=O)[O-])c2)NC(=O)c2cccs2)cc1 | 4.59 |
| COc1cccc(-c2c(C#N)c(N)nc3c2c(C)nn3-c2ccccc2)c1O | 1.84 |
| O=C(N/C(=C\c1ccco1)C(=O)N1CCOCC1)c1ccc([N+](=O)[O-])cc1 | -55.9 |
| CCCCCNCC(=O)Nc1cc(C(F)(F)F)ccc1OCCOC | -5.74 |
| Cc1sc(NC(=O)CCl)c(C(=O)c2ccccc2)c1C | 15.1 |
| Cn1c(=O)c2c(nc(SCCN3CCCCC3)n2Cc2ccccc2)n(C)c1=O | -66 |
| COc1ccccc1Nc1c2ccccc2nc2ccccc12 | -18.4 |
| COc1ccccc1CN1[C@@H](CC(=O)O)c2cc(F)ccc2S1(=O)=O | 13.9 |
